The source of these data is PubChem BioAssay AID904 (National Center for Advancing Translational Sciences (NCATS), 2007).

The whole screen tested about 55,000 compounds, of which about 530 (0.96%) were called active. Where a call stands in place of a potency, no number is given. About 7% were inconclusive and are not listed. The call rests on the fitted dose curve; in most records, active means well fitted cell-killing curve with a large enough effect; inconclusive means small, poorly fitted or top-dose-only effect; inactive means no such curve, though single readings can be large or run the other way. Only a selection was taken, and actives are over-represented in it overall.
Potency means the concentration at half of the fitted maximal effect.

The experiment can be described thus: qHTS Screen for Compounds that Selectively Target Cancer Cells with p53 Mutations: Cytotoxicity of p53 Null Cells at the Nonpermissive Temperature. Further: nearly all actives have a fitted effect of over 50% in size. The settings on record: H1299 p53-null (neo) cells, 39C, ATPlite viability, 24 h; series mostly up to 46.1 µM. An excerpt:
NIH Chemical Genomics Center [NCGC] NIH Molecular Libraries Screening Centers Network [MLSCN] MLSCN Grant: 1 X01 MH079844-01 Assay Submitter (PI): Dr. SUN, YI, University of Michigan NCGC Assay Overview: Synthetic Lethal Screen for Compounds to Kill Cancer Cells with p53 Mutation. Tumor suppressor gene p53 serves as a major cellular barrier against tumorigenesis. […] The goal of this screening is to identify small molecule probes that selectively kill cancer cells with mutations in p53. This screening was carried out using two lines of H1299 lung cancer cells. The H1299-p53 A138V line express a temperature sensitive p53 mutant (p53ts) in which the mutant p53 protein (A138V) is in the mutant confirmation when grown at 39C (the nonpermissive temperature) and in the wild type conformation when grown at 32C (the permissive temperature). A H1299-neo line (p53 null) grown at both 39C and 32C were used as counter-screens to filter out false positive associated with temperature shifting. The small molecular compounds that selectively target mutant p53-containing cancer cells were selected as candidate probes for further study. A cytotoxicity assay based on the measurement of ATP contents in cells was used in this screen. Concentration-responses of all the compounds in the library collection were determined in qHTS using the cell lines and temperature conditions as above.
NCGC Assay Protocol Summary: Both the H1299-p53A138V and H1299-neo cell lines were provided by Dr.Yi Sun, a PI at the University Michigan. The cells were maintained and cultured at 37C. The resuspended frozen cells were used to plate the cells in the 1536-well assay plates at a density of 600 cells per well in 5 ul medium. The assay plates with the cells were incubated at 37C for 16 to 30 hours before the experiments. The library compounds in DMSO solution were added to the cells in assay plates and incubated 24 hours at 39C (for mutant p53 conformation) or 32C (for normal p53 conformation as control). An ATP_lite assay kit (PerkinElmer) was used to determine the cell viability. Tomaxifen (100uM) was used as the positive control for cell killing. Data were normalized to the controls for basal activity (DMSO only) and 100% killing (100uM tamoxifen). AC50 values were determined from concentration-response data modeled with the standard Hill equation. P53 assay protocol: 1. Reagent; 5 uL H1299-p53A138V or H1299-neo cell cells/well 2. Time; overnight; 37C incubation 3. Compounds; 23 nL; 5.9 nM to 46 uM 4. Controls; 23 nL; Tamoxifen 100 uM 5. Time; 24 hr; 39C incubation 6. Reagent; 3 uL; ATP_Lite reagent 7. Time; 20 min; Room Temperature 8. Detection; Luminescence; Viewlux plate reader Keywords: p53, synthetic lethal, cancer, cell viability, cytotoxicity, H1299 cell line, luminescence, MLSMR, MLSCN, NIH Roadmap, qHTS, NCGC
Take `CCOc1ccc(C(NC(=O)c2cc(OC)c(OC)c(OC)c2)c2cc(Cl)c3cccnc3c2O)cc1` (stereo not given): the Potency was 3.55 µM (active). Then `Cc1ccc(-n2c(/C=C/c3cccc(C(F)(F)F)c3)nc3ccccc3c2=O)cc1`, with “inactive”. Then `O=C(Nc1ccc(Cl)cc1C(=O)c1ccccc1)c1cc(Cl)cc(Cl)c1`, with “inactive”; and `CN(C)c1cccc(C(=O)Nc2nc3ccc(S(=O)(=O)NC(C)(C)C)cc3s2)c1`, with “inactive”; and `COC(=O)COc1cc(C)cc2oc(=O)c3c(c12)CCCC3`, with “inactive”.
